Screening data from PubChem BioAssay.
Only some compounds are listed: those with a hit (about 2.8% of all), similar ones and a draw of the others.
IP6K1 inh = blocks human inositol hexakisphosphate kinase 1; AID 1645851; IP6K1 kinase, ADP-Glo luminescence, 2 h; active compounds read low; Q92551; activity change, % (series mostly up to about 58 µM); hit rate 0.81% among 140,000; in the data active = activity change below about -25%; note: % is set by controls: 0 for no effect and ±100 for the full control effect
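ADP-Glo luminescence measures ADP made by human IP6K1 during a 2 h RT reaction with ATP/IP6 (mix at 1.3 mM/130 uM); top library doses 57.5 and 19.1 uM final.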
KDM5B inh = blocks human KDM5B histone demethylase activity. KDM5B demethylase, FDH-coupled NADH fluorescence (FDH is formaldehyde dehydrogenase). Potency, µM (doses to about 57.7 µM), most hits filed as inhibitors. hit rate 2.6% among 220,000; active = well fitted inhibition curve with a large enough effect; inconclusive = small, poorly fitted or top-dose-only effect; inactive = no such curve, though single readings can be large or run the other way; note: potency is the fitted concentration of half-maximal effect; 0% is about no effect; nearly all actives have a fitted effect of over 70% in size
Target sequence (Q9UGL1 whole entry, looked up): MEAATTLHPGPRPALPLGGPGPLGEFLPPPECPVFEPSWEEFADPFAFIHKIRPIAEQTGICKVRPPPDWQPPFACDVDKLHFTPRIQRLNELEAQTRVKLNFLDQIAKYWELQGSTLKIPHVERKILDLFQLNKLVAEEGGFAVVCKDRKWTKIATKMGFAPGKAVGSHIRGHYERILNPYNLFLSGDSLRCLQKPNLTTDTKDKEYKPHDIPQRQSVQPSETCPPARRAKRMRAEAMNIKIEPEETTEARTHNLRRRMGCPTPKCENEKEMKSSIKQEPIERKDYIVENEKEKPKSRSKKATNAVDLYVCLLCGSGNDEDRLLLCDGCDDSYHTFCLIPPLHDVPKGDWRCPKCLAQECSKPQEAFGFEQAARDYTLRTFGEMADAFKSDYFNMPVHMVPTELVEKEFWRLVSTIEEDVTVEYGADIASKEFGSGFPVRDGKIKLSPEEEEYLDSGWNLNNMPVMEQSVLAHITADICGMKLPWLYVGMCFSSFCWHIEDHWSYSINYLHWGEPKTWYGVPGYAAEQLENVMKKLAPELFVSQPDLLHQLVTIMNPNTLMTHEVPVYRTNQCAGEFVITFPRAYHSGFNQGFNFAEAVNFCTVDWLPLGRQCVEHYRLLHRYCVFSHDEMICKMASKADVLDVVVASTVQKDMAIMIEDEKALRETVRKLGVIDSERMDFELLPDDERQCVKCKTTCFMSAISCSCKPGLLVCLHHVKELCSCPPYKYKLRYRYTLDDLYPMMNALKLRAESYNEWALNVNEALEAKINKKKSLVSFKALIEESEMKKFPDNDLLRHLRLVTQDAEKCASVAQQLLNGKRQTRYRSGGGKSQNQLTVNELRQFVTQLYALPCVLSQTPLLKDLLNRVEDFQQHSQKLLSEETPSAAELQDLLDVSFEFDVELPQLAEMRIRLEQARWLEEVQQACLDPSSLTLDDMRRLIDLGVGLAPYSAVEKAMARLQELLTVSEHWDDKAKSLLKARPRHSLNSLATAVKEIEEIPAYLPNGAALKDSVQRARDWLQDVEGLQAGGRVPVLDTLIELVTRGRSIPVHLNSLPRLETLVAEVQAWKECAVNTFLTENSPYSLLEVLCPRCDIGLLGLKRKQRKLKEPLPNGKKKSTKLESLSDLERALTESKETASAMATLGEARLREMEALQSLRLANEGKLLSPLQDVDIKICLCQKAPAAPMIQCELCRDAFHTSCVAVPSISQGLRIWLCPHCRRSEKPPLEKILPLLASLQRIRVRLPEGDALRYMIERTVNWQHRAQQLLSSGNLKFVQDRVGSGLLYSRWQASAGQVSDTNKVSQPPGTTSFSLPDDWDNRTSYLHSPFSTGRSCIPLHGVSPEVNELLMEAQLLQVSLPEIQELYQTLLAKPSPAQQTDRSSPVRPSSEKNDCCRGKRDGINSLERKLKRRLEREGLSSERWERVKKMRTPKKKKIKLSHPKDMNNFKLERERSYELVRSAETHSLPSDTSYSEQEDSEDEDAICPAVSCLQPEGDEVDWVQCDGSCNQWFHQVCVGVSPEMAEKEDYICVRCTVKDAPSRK
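Compound dilutions met 200 nM (final) KDM5BΔAP for 10 min at room temperature before substrate addition. The substrate mix held 12.5 µM H3K4me3 with cofactors 25 µM α-ketoglutarate and 50 µM Fe²⁺. NADH signal gain over 30 min defined activity.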
Active calls of the source: *; i = inactive; ? = inconclusive; . = not tested or not shown.

SMILES	IP6K1 inh	KDM5B inh
c1cn(-c2ccc(-c3cscn3)cc2)c(-c2cc3n(n2)CCCNC3)n1	2	i
N#Cc1ccc(C(=O)N(Cc2cccs2)C2CC2)cc1	.	i
Cc1ccc(-c2nc(CN3C(=O)C(=O)N(C(C)C)C3=O)co2)cc1	.	i
CCCOc1c(Cl)cc(/C=C/C(=O)c2ccc(O)c(OC)c2)cc1OC	.	i
CSc1ccc(CNC(=O)c2cc3c(N(C)Cc4ccccc4)nc(C)cn3n2)cc1	-10	25µM*
Cc1ccccc1CN1CCc2nc(C(=O)Nc3ccccc3)oc2CC1	0	28µM*
O=C(c1cnn2ncccc12)N1CCOCC1	-7	i
Cc1ccc(F)c(C(=O)N[C@H](C2CCNCC2)C2CC(O)C2)c1Cl (stereo partly drawn)	-5	i
c1ccc2cc(-c3nc(C4CCOC4)no3)ncc2c1 (stereo not drawn)	7	?
COc1nccnc1NC1CCN(C(=O)c2ccccc2C)CC1	-4	28µM*
Cc1oc(-c2ccccc2)nc1C(=O)Nc1nc(C2CC2)cs1	.	i
CN(C)CC(=O)N1CCC2(C1)CN(C)c1ccc(C(=O)NCc3cccs3)cc12 (stereo not drawn)	5	40µM*
CC(C)c1nc2nccc(-c3ccc(F)cc3)n2n1	7	28µM*
Cc1ccc(S(=O)(=O)Nc2ccc(-c3ccccc3)cc2)cc1	.	i
N#Cc1cccc(-c2cn3cc(C(=O)NCCc4ccc(Cl)cc4)nc3s2)c1	13	.
CCOC(=O)C1=C(C)N=C2SC=C(CC(=O)N3CCCC3)N2C1c1cccc(F)c1 (stereo not drawn)	-4	?
CCN(CC)S(=O)(=O)c1ccc(-c2csc(=Nc3cccc(C(F)(F)F)c3)n2Cc2ccc3c(c2)OCO3)cc1	-4	?
Cc1nn2c(c1-c1ccccc1N1CCCC1)N(C(=O)COc1ccccc1)CCC2	18	20µM*
CCC(=O)N1CCc2c(sc3ncnc(N)c23)C1	2	28µM*
Cc1cc(N2CCC3(CCCN(CC4CCC4)C3=O)C2)nc2ccccc12 (stereo not drawn)	4	28µM*
COc1cccc(-c2nc3cnccn3c2NCCC(=O)N2CCc3ccccc32)c1	21	22µM*
CCNc1cc(N2CCN(C3CCCCC3)CC2)c2noc3c2c1C(=O)c1ccccc1-3	6	?
O=C(NCc1cccs1)c1nc2sccn2c1-c1ccc(C(F)(F)F)cc1	10	.
Cc1nc(CSCC(=O)NCc2cccs2)cs1	.	i
CC1CCCN(c2ccc(C(=O)O)cc2NS(=O)(=O)c2ccc(Br)s2)C1 (stereo not drawn)	.	i
SMILES	IP6K1 inh	KDM5B inh
O=C(NCc1nnc2cc(-c3nc(C4CC4)no3)ccn12)C1(c2ccccc2)CC1	14	?
CCc1noc(-c2ccn3c(CNC(=O)c4ccccc4C)nnc3c2)n1	15	i
COc1ccc(C(=O)Nc2c(C(=O)c3ccccc3)oc3ccccc23)cc1	10	i
O=C(NCc1cccs1)c1nc(-c2cccc(C(F)(F)F)c2)c2cnccn12	4	16µM*
CC(C(=O)Nc1ccccc1C(F)(F)F)N1C(=O)c2ccccc2C1=O (stereo not drawn)	.	i
CN1CCN(C(=O)c2cccc3c2NCCC3)CC12CCNC(=O)CC2 (stereo not drawn)	12	25µM*
CCOc1nccnc1NC1CCN(C(=O)C2CCCO2)CC1 (stereo not drawn)	-2	28µM*
CNC(=O)C1(N2CCC[C@H]2C(=O)N(C)Cc2cccnc2)CCOCC1	-9	i
Cc1nn(-c2ccccc2)c2c1C(C1CC1)N(C1CCN(C(=O)c3cccc(Cl)c3)C1)C2=O (stereo not drawn)	28	.
CCOCC1(C)COc2ccc(C(=O)Nc3ccc(Cl)cc3)cc2N1 (stereo not drawn)	-12	28µM*
CN(C)c1ccc(C(=O)NC2CCN(c3cc(-c4ccccc4)[nH]n3)C2)cc1 (stereo not drawn)	3	14µM*
Cc1nn2c(c1-c1ccccc1N1CCCC1)N(C(=O)C1CCOCC1)CCC2	8	28µM*
COc1cc(CNc2nccc3c(=O)cc(N4CCOCC4)oc23)cc(OC)c1	-10	28µM*
CN(C)C[C@@H]1CN(c2ccccn2)C[C@H]1NC(=O)Cc1ccsc1	1	28µM*
c1cncc(-c2ccnc3nc(CCC4CCCC4)nn23)c1	-3	i
COc1ccc(NC(=O)CSc2nnc3scc(-c4ccc(Cl)cc4)n23)cc1	33	i
CNc1ccc(C(=O)N2CCC(CCn3cccn3)CC2)cn1	-7	22µM*
CCCCN(C)c1ccc(C(=O)O)cc1NS(=O)(=O)c1ccc(Br)s1	.	i
CCNc1ncnc2sc3c(c12)CCN(C(=O)COC)C3	-11	35µM*
CC(C)(C)c1nc(Cn2c(=O)c(C#N)cn(C3CC3)c2=O)no1	.	i
Cc1nc2scc(CC(=O)N3CCCC3)n2c(=O)c1-c1cc(C)n(-c2ccc(C(C)C)cc2)n1	15	25µM*
COc1ccc(CNC(=O)Cn2ccn3nc4c(c3c2=O)CCCC4)cc1OC	29	?
CC(=O)NC1(C)CCCN(Cc2cccc(-c3ccccc3)c2)C1 (stereo not drawn)	21	i
CC(C)Oc1ccc(CNC(=O)c2noc(-c3ccc[nH]c3=O)n2)cc1	0	i
O=C(NCc1nnc2cc(-c3nc(C4CC4)no3)ccn12)C1CCC1	-1	25µM*
SMILES	IP6K1 inh	KDM5B inh
CC(=O)N1CCN(Cc2nc(-c3cccs3)oc2C)CC1	.	i
COCc1ccc2c(c1)c(OC(C)(C)C(=O)NC1CCOCC1)nn2Cc1cccnc1	5	i
CN1CC(=O)N(C2CCNC2)Cc2c1ncnc2N1CCC(N2CCCCC2)CC1 (stereo not drawn)	-7	?
COc1ccc(-c2ccnc3nc(C4CC4)nn23)cc1	-4	16µM*
CC(=O)NC[C@H]1OC[C@@H](NC2CCCCC2)[C@@H]1O	-2	i
O=C(NC1CC1)c1cc(Br)cn2ccnc12	-2	40µM*
Cc1cc(C)n2ncc(C(=O)N3CCC(c4[nH]ncc4-c4ccccc4)CC3)c2n1	16	?
O=C(NCC1Cn2cccc2CN1Cc1ccccc1)c1ccsc1 (stereo not drawn)	-2	25µM*
COc1ccc(C)cc1NC(=O)c1cc(S(=O)(=O)N2CCN(c3cccc(C)c3C)CC2)ccc1F	23	?
O=C(c1ccn[nH]1)N1CC=C(c2cnc3cnc(-c4ccccc4)cn23)CC1	-12	?
COc1cc(/C=C/C(=O)c2ccc(C3CCCCC3)cc2)cc(Br)c1O	.	i
COc1ccc(NC(=O)Nc2c(NC3CCCCC3)c3ccccc3oc2=O)cc1OC	.	i
Fc1ccc(NC(=S)NCCSc2ccc(Cl)cc2)cc1Cl	.	i
O=C(NCCN1CCOCC1)c1ccc2nc(-c3ccccc3)cn2c1	1	28µM*
OC1CN(Cc2ccc(-c3cnc4c(OCc5ccccc5)nccn34)cc2)C1	5	32µM*
O=C(Nc1ccc(Cl)cc1)NC1CCN(c2nc3ncccc3o2)CC1	2	i
CC1CN(C)C(C)CC1O (stereo not drawn)	.	i
COc1cccc(C(=O)NC2CCN(c3nc4ncccc4o3)CC2)c1	-15	?
Cc1nc2cc(-c3cc(F)cc(C#N)c3)ccc2s1	1	.
COCCNc1ncnc2c1CN(C1CCNCC1)C(=O)CN2C	3	50µM*
COc1cccc(NC(=O)c2cc3c(N4CCSCC4)nc(C)cn3n2)c1	0	28µM*
